Values joined by “and” are separate entries in the source; they are usually repeats but may differ in a detail not shown here. Identical values can stand only once. Records with an inconclusive call do not appear. A call without a number means that no potency is given here. Active and inactive are the calls of the source. Unless noted, calls follow the shape of the dose curve; as a rule, active = well fitted curve in the direction sought with a large enough effect; inconclusive = small, poorly fitted or top-dose-only effect, or another doubt; inactive = no such curve, though single readings can be large; an effect the other way counts as inactive or inconclusive.
How the values were obtained:
[1] = qHTS assay for small molecule agonists of the antioxidant response element (ARE) signaling pathway measured by Nrf2-dependant transcriptional activity (AID 720636; active = well fitted curve in the direction sought with a large enough effect in the repeat runs; an effect the other way counts as inactive or inconclusive;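 also: HepG2 cells with an ARE-driven luciferase reporter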)
Method in brief: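 ONE-Glo luminescence, read 30 min after reagent addition at room temperature, reflected ARE reporter activity in HepG2 cells that had been incubated with compound for 16 hr at 37 C in 1% dialyzed FBS.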

[2] = qHTS assay for small molecule antagonists of the retinoid-related orphan receptor gamma (ROR-gamma) signaling pathway - cell viability counter screen (AID 720652; active = well fitted curve in the direction sought with a large enough effect in the repeat runs; an effect the other way counts as inactive or inconclusive;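 also: CHO reporter cells with doxycycline-induced ROR-gamma expression; compound exposure lasted 16 hr before ATP read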)
Method in brief: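 CHO RORE-LUC/TET-ROR line, 1,000 cells/well, 37 C 5% CO2 5 hr; cpd or DMSO + doxycycline induction, 16 hr. CellTiter-Glo, 30 min RT, luminescence = ATP content.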

[3] = qHTS assay for small molecule agonists of the antioxidant response element (ARE) signaling pathway measured by Nrf2-dependant transcriptional activity - cell viability counter screen (AID 720653; active = well fitted curve in the direction sought with a large enough effect in the repeat runs; an effect the other way counts as inactive or inconclusive); details: ARE-bla HepG2 viability, CellTiter-Glo ATP luminescence, 16 h; max response: stronger effect = lower value
Method in brief: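 ARE-bla HepG2 cells treated with compounds for 16 h at 37C; this counter screen measures viability as intracellular ATP by CellTiter-Glo luminescence after 30 min at room temperature.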

[4] = qHTS Assay for Identifying Gametocytocidal Compounds (AID 743244);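 also: actives lower the fluorescent signal which means gametocytes are killed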; details: P. falciparum 3D7 stage III-V gametocytes, alamarBlue, 72 h; max response: stronger effect = lower value
Method in brief: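 Late gametocytes (III–V), P. falciparum 3D7; 72 h drug, then 24 h alamarBlue; resazurin reduction read by fluorescence.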

[5] = qHTS assay for cell viability of HEK293 cells (AID 743288); details: ATP luminescence (CellTiter-Glo), 18 h, stronger effect = lower value; also: nearly all actives have a fitted effect of over 50% in size
Method in brief: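 Readout is luciferase-coupled ATP content (CellTiter-Glo luminescence, 30 min room temperature) as a measure of metabolically competent cells. Parental HEK293 cells were plated 5 h or more before compound addition, then treated 18 h at 37 C.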

[6] = qHTS assay for cell viability of the p53RE-bla HCT-116 cell line (AID 743292); also: nearly all actives have a fitted effect of over 55% in size
Method in brief: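 After plating at 4,000 cells per well and a 5 h rest at 37 C, HCT-116 cells carrying p53RE-bla received test chemicals in DMSO. Sixteen hours later at 37 C, CellTiter-Glo was added and luminescence recorded following 30 min at room temperature.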

[7] = target: T1, Hexokinase-4 (Homo sapiens) + Glucokinase regulatory protein (Homo sapiens) (UniProt P35557+Q14397); experiment: qHTS assay for inhibitors of recombinant human GCK-GKRP interaction: ADP-Glo assay (AID 743206)
T1 sequence (P35557 whole entry, looked up): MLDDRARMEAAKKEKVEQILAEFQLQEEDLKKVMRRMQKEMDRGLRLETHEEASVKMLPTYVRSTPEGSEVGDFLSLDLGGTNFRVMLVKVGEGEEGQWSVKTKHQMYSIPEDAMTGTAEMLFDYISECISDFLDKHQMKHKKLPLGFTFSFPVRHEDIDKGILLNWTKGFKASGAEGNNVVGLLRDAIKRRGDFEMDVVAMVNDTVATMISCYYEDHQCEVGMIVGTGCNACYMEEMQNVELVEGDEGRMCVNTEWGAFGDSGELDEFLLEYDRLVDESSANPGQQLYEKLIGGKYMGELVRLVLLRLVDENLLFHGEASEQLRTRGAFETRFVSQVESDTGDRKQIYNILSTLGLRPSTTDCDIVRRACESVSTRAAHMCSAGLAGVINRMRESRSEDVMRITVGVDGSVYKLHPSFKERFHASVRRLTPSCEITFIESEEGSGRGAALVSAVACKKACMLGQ
T1 sequence (Q14397 whole entry, looked up): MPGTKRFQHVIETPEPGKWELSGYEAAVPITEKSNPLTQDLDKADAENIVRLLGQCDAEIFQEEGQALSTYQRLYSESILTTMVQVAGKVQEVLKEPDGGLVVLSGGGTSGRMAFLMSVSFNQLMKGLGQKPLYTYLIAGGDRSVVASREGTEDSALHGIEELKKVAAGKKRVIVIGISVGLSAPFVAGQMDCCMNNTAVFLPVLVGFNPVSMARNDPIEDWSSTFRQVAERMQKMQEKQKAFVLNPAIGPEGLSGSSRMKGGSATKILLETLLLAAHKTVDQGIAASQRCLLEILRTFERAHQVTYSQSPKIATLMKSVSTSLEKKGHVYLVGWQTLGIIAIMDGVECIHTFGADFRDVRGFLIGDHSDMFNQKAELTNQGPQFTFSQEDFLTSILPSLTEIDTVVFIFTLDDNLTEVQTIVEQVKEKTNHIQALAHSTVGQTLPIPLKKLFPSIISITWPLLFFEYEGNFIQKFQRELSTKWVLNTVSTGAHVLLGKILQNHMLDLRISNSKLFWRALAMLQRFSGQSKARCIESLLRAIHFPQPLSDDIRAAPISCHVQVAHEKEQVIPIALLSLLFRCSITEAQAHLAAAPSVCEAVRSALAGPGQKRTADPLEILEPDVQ
Method in brief: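 Pin-transferred compounds meet a 15 nM GST-GCK/15 nM FLAG-GKRP/2 uM S6P mix (dispense concentrations). ATP is then added to 0.4 mM final with 5 mM glucose, and the reaction runs 60 min at room temperature. ADP is quantified luminescently.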

[8] = target: T1, Hexokinase-4 (Homo sapiens) + Glucokinase regulatory protein (Homo sapiens); experiment: qHTS assay for inhibitors of recombinant human GCK-GKRP interaction: HTRF assay (AID 743207)
Method in brief: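 After 60 min equilibration at room temperature with anti-FLAG XL665 and anti-GST antibodies, FRET ratio (665/615 nm, excitation 320 nm) was read. Proteins: GST-GCK and FLAG-GKRP, each 5 nM, plus 2 uM S6P, pH 7.1 buffer; GCK-free wells define minimum signal.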

[9] = qHTS profiling for inhibitors of Plasmodium falciparum (3D7) proliferation (AID 743322);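 also: infected erythrocytes exposed to compound for 72 h before lysis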; details: P. falciparum 3D7 proliferation; at 28.7 µM (top of the series)
Method in brief: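 Parasite DNA was quantified by SYBR Green I fluorescence (ex 485, em 535 nm) after overnight lysis in saponin/Triton buffer at room temperature. Cultures at 0.3% parasitemia and 2.5% hematocrit were first exposed to compound for 72 h at 37 C; signals were normalised to artemisinin (0.29 uM) and vehicle wells.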

[10] = qHTS profiling for inhibitors of Plasmodium falciparum (DD2) proliferation (AID 743323; call rule not given here); details: lower = more inhibition; at 28.7 µM (top of the series)
Method in brief: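 P. falciparum Dd2-infected erythrocytes (0.3% parasitemia, 2.5% hematocrit) exposed 72 h at 37 C, 5% CO2. Lysis with SYBR Green, overnight at room temperature, fluorescence 485/535 nm; normalized to 0.29 uM artemisinin and DMSO.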

Oc1ccccc1
outcome [1]: inactive
outcome [2]: inactive
max response [3]: -6.78% (inactive) and -2.25% (inactive) and 3.75% (inactive)
max response [4]: 2.14% (inactive)
max response [5]: -3.62% (inactive) and -6.12% (inactive) and 4.72% (inactive)
Potency [6]: inactive

CN1C(=O)c2ccccc2C1=O
outcome [1]: inactive
max response [3]: -2.52% (inactive)
max response [4]: 10.3% (inactive)
max response [5]: -9.41% (inactive)
Potency [6]: inactive

CCCCC(CC)COC(=O)c1ccccc1C(=O)O (stereo not drawn)
outcome [1]: inactive
outcome [2]: inactive
max response [3]: 4.74% (inactive) and -13.7% (inactive)
max response [4]: -17.7% (inactive)
max response [5]: -6.66% (inactive) and 0.856% (inactive)
Potency [6]: inactive

Brc1ccccc1-c1ccccc1
outcome [1]: inactive
outcome [2]: inactive
max response [3]: 3.59% (inactive)
max response [4]: -19.3% (inactive)
max response [5]: -7.8% (inactive)
Potency [6]: inactive

Cc1ccc(O)cc1
outcome [1]: inactive
outcome [2]: inactive
max response [3]: -5.41% (inactive)
max response [4]: -13.3% (inactive) and 9.92% (inactive)
max response [5]: 0.239% (inactive)
Potency [6]: inactive

COC(=O)C1=CO[C@@H](O)[C@@H]2C(CO)=CC[C@H]12
outcome [7]: inactive
outcome [8]: inactive
max response [4]: 18% (inactive)

CC(C)(c1ccc(O)cc1)c1ccc(O)cc1
outcome [1]: inactive
outcome [2]: inactive
max response [3]: -12.4% (inactive) and -0.346% (inactive) and -0.0074% (inactive)
max response [4]: -6.17% (inactive)
max response [5]: 0.899% (inactive) and -7.06% (inactive) and -9.11% (inactive)
Potency [6]: inactive

O=C(Oc1ccccc1)c1cccc(C(=O)Oc2ccccc2)c1
max response [3]: -2.16% (inactive)
max response [4]: -7.52% (inactive)
max response [5]: -18.4% (inactive)
Potency [6]: inactive

Clc1ccc2c(c1)N=C(N1CCNCC1)c1ccccc1N2
outcome [7]: inactive
outcome [8]: inactive

CC(C)(C)c1ccc(O)c(O)c1
outcome [1]: inactive
max response [3]: -2.01% (inactive) and -13.6% (inactive)
max response [5]: -4.72% (inactive) and -5.96% (inactive)
Potency [6]: inactive

O=C(Nc1ccc(Cl)cc1)Nc1ccc(Cl)c(Cl)c1
outcome [1]: inactive
Potency [6]: inactive
remaining parasite growth % (stronger effect = lower value) [9]: -1.23%
activity, percent of control [10]: -0.0718%

NC(N)=NCCCCN=C(N)N
outcome [7]: inactive
outcome [8]: inactive
max response [4]: 2.24% (inactive) and 15.3% (inactive)

c1ccc2occc2c1
outcome [2]: inactive
max response [3]: 3.88% (inactive) and -20.4% (inactive) and 16.8% (inactive)
max response [4]: -7.52% (inactive)
max response [5]: -2.02% (inactive) and -29.2% (inactive) and -7.14% (inactive)
Potency [6]: inactive

OCc1c[nH]c2ccccc12
outcome [1]: inactive
outcome [2]: inactive
max response [3]: 3.93% (inactive)
max response [5]: 5.55% (inactive)
Potency [6]: inactive

COc1cc(C=O)ccc1O
outcome [1]: inactive
outcome [2]: inactive
max response [3]: -6.02% (inactive) and -3.47% (inactive)
max response [4]: 16.9% (inactive)
max response [5]: -1.87% (inactive) and -5.65% (inactive)
Potency [6]: inactive

C1=CC2C3C=CC(C3)C2C1 (stereo not drawn)
outcome [1]: inactive
outcome [2]: inactive
max response [3]: -2.11% (inactive)
max response [4]: -11.9% (inactive)
max response [5]: -14.2% (inactive)
Potency [6]: inactive

COC(=O)c1c(Cl)c(Cl)c(C(=O)OC)c(Cl)c1Cl
outcome [1]: inactive
max response [3]: -11.1% (inactive)
max response [5]: -7.06% (inactive)
Potency [6]: inactive

CCCC(=O)c1cc(O)c(O)cc1O
outcome [1]: inactive
max response [3]: -22.5% (inactive)
max response [4]: 30.2% (inactive)
max response [5]: -20% (inactive)
Potency [6]: inactive

O=C(NO)c1ccccc1
outcome [1]: inactive
outcome [2]: inactive
max response [3]: -9.7% (inactive)
max response [4]: 14.9% (inactive)
max response [5]: -10.3% (inactive)
Potency [6]: inactive

O=C(Oc1ccccc1)c1ccccc1O
outcome [1]: inactive
outcome [2]: inactive
max response [3]: -7.62% (inactive) and 5.57% (inactive)
max response [4]: 7.75% (inactive)
max response [5]: 1.49% (inactive) and 4.97% (inactive)
Potency [6]: inactive
